Screening data: PubChem, National Center for Advancing Translational Sciences (NCATS)
Rows were chosen to be rich in hits. Some 8.9% of all compounds tested hit in one or more screens of this group.
KB-V1 MDR tox: KB-V1 MDR subline cytotoxicity | AID 1347076 | Potency, µM (highest dose often 46.1 µM), usual class: cytotoxic | KB-V1 MDR cells viability, CellTiter-Glo, 72 h | actives 3.4% (n = 400,000); further: potency means the concentration at half of the fitted maximal effect; on the % scale 0 is the no-effect control and ±100 the full control effect; nearly all actives have a fitted effect of over 60% in size
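qHTS viability screen in drug-selected KB-V1 MDR cells: 72 h compound treatment at 37 degrees C, ATP luminescence end point.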
MCF10A rerep: inducers of DNA re-replication in MCF 10A breast cells; MCF 10A DNA re-replication, Hoechst nuclear intensity, 48 h; Potency, µM (series often up to 46.1 µM), for inactives: at the highest dose activity, positive = re-replication, hits mostly activators; actives 2.9% (n = 350,000); AID 624296; further: potency means the concentration at half of the fitted maximal effect; % of control where 0% means no effect; nearly all actives have a fitted effect of over 50% in size
DRD3 antagonist: blocks the human D3 dopamine receptor; D3R cells, DiscoveRx beta-arrestin luminescence, antagonist mode; stronger effect = lower value; max response, negative = inhibition, %; actives 2.5% (n = 360,000); in the data active means max response below about -50%; inconclusive means no clear call, values can overlap the other calls; further: on the % scale 0 is the no-effect control and ±100 the full control effect
Target sequence (P35462 whole entry, looked up): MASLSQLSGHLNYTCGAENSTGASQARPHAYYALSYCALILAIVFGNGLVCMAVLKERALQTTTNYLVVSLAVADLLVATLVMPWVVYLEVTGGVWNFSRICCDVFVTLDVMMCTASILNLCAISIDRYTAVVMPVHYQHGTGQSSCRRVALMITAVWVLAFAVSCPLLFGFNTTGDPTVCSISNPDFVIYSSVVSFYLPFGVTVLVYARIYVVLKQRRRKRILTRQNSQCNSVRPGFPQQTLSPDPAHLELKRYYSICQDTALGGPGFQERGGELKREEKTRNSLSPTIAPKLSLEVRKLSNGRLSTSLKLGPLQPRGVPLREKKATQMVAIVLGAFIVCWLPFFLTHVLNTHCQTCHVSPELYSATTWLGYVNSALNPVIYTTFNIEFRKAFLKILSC
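Cells plated overnight at 1500 cells/well, then exposed to library compounds with dopamine controls for 90 minutes at 37 degrees C. DiscoveRx reagent added for 30–60 minutes at room temperature; luminescence read, quantitative HTS format.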
SW480 rereplic: inducers of DNA re-replication in SW480 colon cancer cells | Potency, µM (series often up to 46.1 µM), inactives show at the highest dose re-replication activation, hits mostly activators | actives 1.8% (n = 340,000) | SW480 DNA re-replication, Hoechst DNA content imaging, 48 h | AID 624297; further: potency means the concentration at half of the fitted maximal effect; % of control where 0% means no effect; nearly all actives have a fitted effect of over 55% in size
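Compounds, transferred as 23 nL by pin tool, were incubated with cells for 48 hr; DNA content per nucleus was then quantified by Hoechst staining and fluorescence plate imaging.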
DRD3 agonist: D3 dopamine receptor (human) agonism; P35462; actives 0.58% (n = 410,000); D3R DiscoveRx beta-arrestin cells, luminescence, 90 min; max activation, %; AID 652048; in the data active means max activation above about 30%; further: 0% is about no effect
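Agonist mode: compounds and dopamine controls were applied to plated cells for 90 min at 37 degrees C after an overnight attachment at 1500 cells/well. Luminescent read-out followed 30 - 60 minutes at room temperature with DiscoveRx detection reagent.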
KB-3-1 tox: KB-3-1 parental cell cytotoxicity. AID 1347075. actives 1.4% (n = 400,000). Potency, µM (top dose mostly 46.1 µM), usual class: cytotoxic. KB-3-1 viability, CellTiter-Glo ATP luminescence, 72 h; further: potency means the concentration at half of the fitted maximal effect; on the % scale 0 is the no-effect control and ±100 the full control effect; nearly all actives have a fitted effect of over 60% in size
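Cytotoxicity measured as CellTiter-Glo luminescence after 72 h at 37 C. Compound titrations were pinned onto drug-naive KB-3-1 parental adenocarcinoma cells grown in DMEM with 10% FBS, and normalized data fitted to concentration-response curves.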
The depositor's hits bear a star; [ ] = remark or other dose. Unless noted, the call rests on the fitted dose curve; in most records, active means well fitted curve in the direction sought with a large enough effect; inconclusive means small, poorly fitted or top-dose-only effect, or another doubt; inactive means no such curve, though single readings can be large; an effect the other way counts as inactive or inconclusive.

Screening Cn1c(/C=C/c2ccc(Br)cc2)c([N+](=O)[O-])c(=O)n(C)c1=O returned KB-V1 MDR tox inconclusive, MCF10A rerep 20.6µM*, DRD3 antagonist -24.3, SW480 rereplic inconclusive, DRD3 agonist -18.0 and KB-3-1 tox 20.6µM*.
O=C(c1ccc(NS(=O)(=O)c2cccc(C(F)(F)F)c2)cc1)N1CCCC1 was read as MCF10A rerep -0.5%, DRD3 antagonist 2.1, SW480 rereplic -3.3% and DRD3 agonist 15.7.
Screening Cc1nn(Cc2c(Cl)cccc2Cl)c(C)c1NC(=O)c1cn(-c2ccccc2)nc1-c1ccccc1 returned KB-V1 MDR tox 9.2µM*, MCF10A rerep 4.47µM*, DRD3 antagonist 3.9, SW480 rereplic 8.2µM*, DRD3 agonist 14.8 and KB-3-1 tox 8.2µM*.
Screening CCCn1c(CN2CCN(C(=O)OCC)CC2)nc2cc(NC(=O)CC)ccc21 returned KB-V1 MDR tox inconclusive, MCF10A rerep 16.4µM*, DRD3 antagonist -0.4, SW480 rereplic 6.51µM*, DRD3 agonist -14.5 and KB-3-1 tox 9.2µM*.
For Cc1ccc(NC(=O)c2ccc(Cl)c(N3C(=O)C=CC3=O)c2)cc1 the results were KB-V1 MDR tox inconclusive, MCF10A rerep 14.6µM*, DRD3 antagonist inconclusive, SW480 rereplic 13µM*, DRD3 agonist -20.4 and KB-3-1 tox inconclusive.
Screening Cc1ccc(C(=O)/C=C/Nc2ccccc2C(N)=O)cc1 returned KB-V1 MDR tox inactive, MCF10A rerep 1.7%, DRD3 antagonist -80.3*, SW480 rereplic -0.8%, DRD3 agonist -1.5 and KB-3-1 tox inconclusive.
Screening CCc1ccc(-c2nc(CN3CCCC(C(=O)N4CCN(c5cc(Cl)ccc5C)CC4)C3)c(C)o2)cc1 (configuration not stated) returned KB-V1 MDR tox inconclusive, DRD3 agonist -2.7 and KB-3-1 tox inconclusive.
Screening CCOC(=O)c1c(C)[nH]c(C)c1S(=O)(=O)N1CCC(C(=O)N2CCN(c3cccc(C)c3C)CC2)CC1 returned KB-V1 MDR tox inactive, DRD3 agonist 4.8 and KB-3-1 tox inconclusive.
Screening CCN(CC)c1ccc(/C=N/OCC(=O)N2CCCc3ccccc32)cc1 returned KB-V1 MDR tox inactive, MCF10A rerep 16.4µM*, DRD3 antagonist 3.6, SW480 rereplic 17.4%, DRD3 agonist -12.4 and KB-3-1 tox inactive.
Cc1cccc(C)c1OCC(=O)N(Cc1ccc(Cl)cc1)CC1CCCO1 (configuration not stated) was read as DRD3 agonist 9.6.
Screening Cn1c(SCC(=O)N/N=C/c2ccco2)nc2ccccc21 returned KB-V1 MDR tox inactive, MCF10A rerep -9.8%, DRD3 antagonist 21.3, SW480 rereplic -10.2%, DRD3 agonist -3.0 and KB-3-1 tox inactive.
N=c1c(C(=O)NCC2CCCO2)cc2c(=O)n3ccccc3nc2n1Cc1ccccc1 (configuration not stated) was read as KB-V1 MDR tox inactive, MCF10A rerep 3.66µM*, DRD3 antagonist -2.8, SW480 rereplic 2.59µM*, DRD3 agonist -4.4 and KB-3-1 tox inactive.
Cc1cccc(-n2ncc3c(NCCN4CCOCC4)ncnc32)c1 was read as KB-V1 MDR tox inactive, MCF10A rerep 2.2%, DRD3 antagonist 1.0, SW480 rereplic -3.3%, DRD3 agonist -0.8 and KB-3-1 tox inactive.
CC1(NC(=S)Nc2ccc3ccccc3c2)CCS(=O)(=O)C1 (configuration not stated) was read as KB-V1 MDR tox inactive, MCF10A rerep -1.8%, DRD3 antagonist 34.9, SW480 rereplic -7.3%, DRD3 agonist 8.0 and KB-3-1 tox inactive.
O=C(C[N+]1(CCc2ccccc2)CCOCC1)c1cccc([N+](=O)[O-])c1 was read as KB-V1 MDR tox inactive and KB-3-1 tox inactive.
Cc1ccc(/C(N)=N/OC(=O)CCc2ccccc2)cc1 was read as KB-V1 MDR tox inactive, MCF10A rerep 7.31µM*, DRD3 antagonist 2.3, SW480 rereplic 7.8%, DRD3 agonist 1.3 and KB-3-1 tox inactive.
Cc1occc1-c1nnc(SCC(=O)Nc2nc(-c3ccccc3)cs2)o1 was read as KB-V1 MDR tox inactive, MCF10A rerep 18.4µM*, DRD3 antagonist 13.7, SW480 rereplic inconclusive, DRD3 agonist 12.3 and KB-3-1 tox inactive.
CCCn1nc(NS(=O)(=O)c2cccc3nonc23)c2cc3cccc(C)c3nc21 was read as KB-V1 MDR tox inactive, MCF10A rerep inconclusive, DRD3 antagonist -12.4, SW480 rereplic 12.3%, DRD3 agonist -5.0 and KB-3-1 tox inactive.
For Cc1nc(N2CCOCC2)c2cc(-c3ccccc3)sc2n1 the results were KB-V1 MDR tox inactive, MCF10A rerep 22.8%, DRD3 antagonist -57.0*, SW480 rereplic 0.4%[9.22 µM], DRD3 agonist -10.4 and KB-3-1 tox inactive.
For COc1ccccc1NC(=O)c1sc(NC(=O)c2ccco2)c(C#N)c1C the results were KB-V1 MDR tox inactive, MCF10A rerep 16.4µM*, DRD3 antagonist 6.3, SW480 rereplic inconclusive, DRD3 agonist 0.8 and KB-3-1 tox inactive.
CCOC(=O)c1cnc2c(ccc3ccccc32)c1Nc1cccc(C(F)(F)F)c1 was read as KB-V1 MDR tox inactive, DRD3 agonist -3.3 and KB-3-1 tox inactive.
`COc1ccccc1OCCCN1CCC(C(O)(c2ccccc2)c2ccccc2)CC1` gave KB-V1 MDR tox inconclusive, DRD3 antagonist -84.5*, DRD3 agonist -16.2 and KB-3-1 tox inactive.
`O=C(NCc1cccc(C(F)(F)F)c1)c1cccc(S(=O)(=O)NCc2ccccc2)c1` gave KB-V1 MDR tox 18.4µM*, MCF10A rerep inconclusive, DRD3 antagonist -3.1, SW480 rereplic 132.8%, DRD3 agonist -1.6 and KB-3-1 tox inactive.
CN(C)C(=S)NC(=S)Nc1ccc2ccccc2c1 was read as KB-V1 MDR tox 18.4µM*, MCF10A rerep inconclusive, DRD3 antagonist -5.4, SW480 rereplic 17.5%, DRD3 agonist 0.8 and KB-3-1 tox inconclusive.
Screening COc1ccc(-c2noc(-c3ccc(C)cc3Cl)n2)cc1OC returned KB-V1 MDR tox inactive, DRD3 agonist -2.3 and KB-3-1 tox inactive.
Screening Cc1ccc(CNc2nc3cc(-c4ccccc4C)sc3c(=O)n2C)c(C)c1 returned KB-V1 MDR tox inactive, DRD3 antagonist -6.2, DRD3 agonist 4.9 and KB-3-1 tox inconclusive.
CCOC(=O)CNC(=O)C1(/C=C/c2ccccc2)CC(=O)N1c1ccc(C)cc1 (configuration not stated) was read as KB-V1 MDR tox inactive, MCF10A rerep 3.4%, DRD3 antagonist 2.7, SW480 rereplic -3.8%, DRD3 agonist -3.2 and KB-3-1 tox inconclusive.
For COc1ccc(Cc2nnc(N/N=C/c3ccc(O)cc3)[nH]c2=O)cc1OC the results were KB-V1 MDR tox inconclusive, MCF10A rerep 8.2µM*, DRD3 antagonist -13.0, SW480 rereplic inconclusive, DRD3 agonist -2.0 and KB-3-1 tox 0.581µM*.
